Assay outcomes (PubChem)
aSyn UTR inh – MLPCN primary screen, SNCA 5' untranslated region; alpha-synuclein 5'UTR reporter, inhibitor activity; inhibition, % (tested at 7.5 µM); 0.82% of 300,000 active; AID 1813, 2009; in the data active means inhibition above about 60%;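 further: H4 neuroglioblastoma cells stably carrying SNCA 5'UTR luciferase fusion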
A1 inh – caspase 3/7 activation in MEF A1-2A-BIM cells, primary screen, A1 inhibitor project, cell-based, luminescence, HTS; caspase activation, % (test concentration not listed); 0.066% of 330,000 active; Caspase-Glo 3/7 luminescence, 3 h; percent of clofoctol response, vehicle zero;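 active means over half of replicate activation scores above 10%, or exactly half above 10 with the replicate mean above 10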
Mdm2 MdmX PPI – inhibitors of human Mdm2-MdmX association, primary screen, cell-based, luminescence, split luciferase, SaOS-2, uHTS. SaOS-2 split-luciferase Mdm2/MdmX complementation. 3% of 330,000 active. inhibition, % at 8 µM. Protein Mdm4 (Homo sapiens) + E3 ubiquitin-protein ligase Mdm2 (Homo sapiens), …. AID 485346, 2010;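 active means inhibition of at least 50% at 8 µM in the primary screen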
Beta cell apopt – inhibitors of cytokine-induced beta cell apoptosis, primary screen, luminescence. 0.8% of 300,000 active. INS-1E cytokine-induced death, ATP luminescence, 48 h; percent of positive-control rescue, neutral wells zero. protection from apoptosis, % (no concentration beside the values). AID 435005, 2010;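 active means Every replicate reaches about 75%, or at least half do and their mean reaches it too, limit read from the data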;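 further: higher means more ATP so stronger rescue from cytokine killing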
CSC inhib – cancer stem cell viability inhibitors, primary screen, luminescence; cancer stem cell-like cells viability; inhibition, % at 7.5 µM; 1.1% of 300,000 active; in the data active means inhibition above about 75%; tested in HMLE shEcad cells
Mdm2 MdmX conf – Mdm2-MdmX complex disruptors, retested hits, confirmation, luminescence, single concentration; AID 489028, 2010; shares compounds with Mdm2 MdmX PPI; Mdm2-MdmX binding, luminescent assay; 55% of 10,000 active; inhibition, % at 8 µM; in the data active means inhibition above about 40%
FLuc counter – full-length luciferase signal inhibition, confirmation, counter-screen for Mdm2/MdmX interaction inhibitor project, cell-based, single concentration, SaOS-2; shares compounds with Mdm2 MdmX PPI; SaOS-2 full-length luciferase counterscreen, luminescence; inhibition, % at 8 µM; 77% of 6,200 active;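 active means mean inhibition at 8 µM reaching about 37%, which flags the compound as non-specific, limit read from the data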;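 further: p53-null SaOS-2 cells with luciferase driven by a doxycycline-inducible promoter; compound on cells about two nights before reading with doxycycline added after day one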
Of the large screens only hits and unclear results are named; the others gave an inactive call (follow-up assays come after a bar, where shown). An excerpt weighted towards active compounds, which were near 4.1% of everything screened.

COc1cc(/C=N/Nc2ccccc2[N+](=O)[O-])cc(OC)c1O	none
CC(=O)c1c(C)[nH]c(C(=O)Nc2nc(-c3ccc(-c4ccccc4)cc3)cs2)c1C	Mdm2 MdmX PPI 87.5 | Mdm2 MdmX conf 43.9 | FLuc counter 100.2
CC(C)(C)c1nc2ccccc2c2nnc(SCC(=O)Nc3nccs3)n12	Mdm2 MdmX PPI 68 (no result: Beta cell apopt, CSC inhib) | Mdm2 MdmX conf 60 | FLuc counter 50
O=C(c1ccc(Cn2c(=S)[nH]c3ccccc3c2=O)cc1)N1CCN(c2ccccn2)CC1	none
COC(=O)C1=C(C)N(Cc2ccccc2)C(=NCc2cccc(C(F)(F)F)c2)N[C@H]1c1cccc(C(F)(F)F)c1	Mdm2 MdmX PPI 100, Beta cell apopt 99 (no result: aSyn UTR inh, CSC inhib) | Mdm2 MdmX conf 100 | FLuc counter 49
Cc1cc(C)cc(NC(=O)CSc2nc3[nH]ncc3c(=O)[nH]2)c1	Mdm2 MdmX PPI 60 (no result: Beta cell apopt) | Mdm2 MdmX conf 62 | FLuc counter 50
CCOC(=O)C1CCCCN1S(=O)(=O)c1ccc2c(c1)CC(C)N2C(=O)C1CCC1 (stereo not given)	none
Cc1ccc2[nH]c(=O)c3cc(C(=O)N(C)c4ccc(C)c(C)c4)sc3c2c1	Mdm2 MdmX PPI 65 | Mdm2 MdmX conf 40 | FLuc counter 67
COc1ccc(C=NNC(=O)c2ccccc2NS(=O)(=O)c2cccs2)cc1O	none (no result: aSyn UTR inh)
CC1Nc2ncnc(N3CCc4ccccc4C3)c2N(Cc2ccc(Br)cc2)C1=O (stereo not given)	Mdm2 MdmX PPI 54 | Mdm2 MdmX conf inactive | FLuc counter 58
COc1ccc(O)c(C(=O)c2cnc3c(c2)CN(C)C(=O)N3)c1	Mdm2 MdmX PPI 63 | Mdm2 MdmX conf 41 | FLuc counter 63
O=C(NCc1ccccn1)c1cc(-c2ccc(-c3ccccc3)cc2)nc2ccccc12	Mdm2 MdmX PPI 84 | Mdm2 MdmX conf 61 | FLuc counter 54
Clc1ccc2[nH]cc(-c3nnnn3-c3ccccc3)c2c1	none
CCc1c(C2(O)CCCCC2)[nH]c2ccc(C(F)(F)F)cc12	Mdm2 MdmX PPI 82, CSC inhib 84 | Mdm2 MdmX conf inactive
CN(CC(=O)Nc1ccc(F)cc1)C(=O)CCc1nc2sc3c(c2c(=O)[nH]1)CCCC3	none
CN(C)CCCN(C(=O)c1ccc(S(=O)(=O)N2CCc3ccccc3C2)cc1)c1nc2c(F)cccc2s1	none
Cc1ccccc1C(=O)NNC(=O)C(=O)N1CCCCC1	none
C=CC[C@H](CC(=O)N(CCO)Cc1ccccc1)C(=O)N[C@H](COC(=O)[C@@H](CC=C)CC(=O)OC(C)(C)C)Cc1c[nH]c2ccccc12	none (no result: aSyn UTR inh)
CCOC(=O)c1ccc(S(=O)(=O)N2CCN(CC(O)COc3ccc(C#N)cc3)CC2)cc1 (stereo not given)	none
Cc1cccc(-c2nc(C#N)c(N3CCCCC3)o2)c1	none
COc1ccc(OCC(O)Cn2cnc(-c3ccc(Br)cc3)c2)cc1 (stereo not given)	none
CC1CCc2nc(N)c(C#N)c(-c3cccnc3)c2C1 (stereo not given)	Mdm2 MdmX PPI 84 | Mdm2 MdmX conf 79 | FLuc counter inactive
Nc1[nH]n(-c2ccccc2)c(=O)c1N=Nc1ccc2c(c1)OCCO2	none
Cc1nc2sc(C(=O)Nc3ccccc3Cc3ccccc3)c(C)c2c(=O)[nH]1	none
CN(C(=S)Nc1ccc(SC(F)F)cc1)C(c1ccccc1)c1ccccc1	Mdm2 MdmX PPI 56, CSC inhib inconclusive | Mdm2 MdmX conf inactive
CCN1C/C(=C/c2ccc(OC)c(O)c2)C(=O)/C(=C/c2ccc(OC)c(O)c2)C1	aSyn UTR inh 116.0, Mdm2 MdmX PPI 99.9, Beta cell apopt 96.9, CSC inhib 102.4 | Mdm2 MdmX conf 99.7 | FLuc counter 41.0
Oc1ccc(/C=N/Nc2nccnc2Cl)c(O)c1	aSyn UTR inh 88, Mdm2 MdmX PPI 57, Beta cell apopt 75, CSC inhib 95 | Mdm2 MdmX conf 73 | FLuc counter 39
Cc1ccc(S(=O)(=O)N2CCN(C(=O)CN3CCCSc4ccccc43)CC2)cc1	none (no result: aSyn UTR inh, CSC inhib)
